Sampled rows, rich in hits. Any-hit rate of the full collection: about 22%.
Measles CPE: compounds protecting cells from measles virus cytopathic effect, primary screen, measles RdRp inhibitor project, single point, MLSMR library, absorbance; Measles virus-infected cells, CPE protection; protection (pct of control), % at 4 µM; 1.5% of 140,000 active; AID 841, 2007; in the data active = protection mostly above about 24%, no sharp cut-off; inactive = mostly below about 26%
CYP2C19 activ: human CYP2C19 activators, primary screen, biochemical, luminescence; activation factor at 5 µM; 96,000 tested, under 10 active; AID 1025, 2008; Cytochrome P450 2C19 (Homo sapiens), P33261; recombinant CYP2C19, luciferin-H EGE luminescence; stronger effect = higher value; 0 = fully inhibited enzyme, 1 = untreated enzyme;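 active = activation factor of at least 2 at 5 µM in the primary screen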;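 also: 0 = wells with 2.5 mM tranylcypromine and 1 = vehicle-only wells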
Target sequence (P33261 whole entry, looked up): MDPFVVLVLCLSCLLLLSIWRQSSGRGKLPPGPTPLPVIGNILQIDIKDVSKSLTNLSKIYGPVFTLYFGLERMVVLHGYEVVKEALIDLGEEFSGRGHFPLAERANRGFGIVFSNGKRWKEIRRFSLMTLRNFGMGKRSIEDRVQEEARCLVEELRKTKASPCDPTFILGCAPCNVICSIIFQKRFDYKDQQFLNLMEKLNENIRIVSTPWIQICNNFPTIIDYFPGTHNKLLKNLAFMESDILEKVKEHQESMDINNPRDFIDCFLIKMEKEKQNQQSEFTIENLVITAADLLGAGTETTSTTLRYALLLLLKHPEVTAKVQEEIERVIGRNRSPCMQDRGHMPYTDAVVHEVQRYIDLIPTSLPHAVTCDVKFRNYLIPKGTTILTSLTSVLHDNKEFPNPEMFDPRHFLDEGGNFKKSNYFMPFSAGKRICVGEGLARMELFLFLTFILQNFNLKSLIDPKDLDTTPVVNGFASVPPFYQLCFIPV
CYP2C19 inh: blockers of cytochrome P450 2C19 activity – biochemical, luminescence, ADME assay, primary screen | AID 778, 2007 | CYP2C19 Supersomes, luciferin-H EGE luminescence, 30 min | inhibition, % at 5 µM | 21% of 96,000 active;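 active = CYP2C19 inhibition above a set limit at 5 µM in the primary screen, cut at about 50% in these data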;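 also: plate controls were negative control wells for no effect and 2.5 mM tranylcypromine positive control for full effect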
CYP2C9 inh: blockers of cytochrome P450 2C9 activity – biochemical, luminescence, ADME assay, primary screen; CYP2C9 Supersomes, luciferin-H conversion; inhibition, % at 5 µM; AID 777, 2007; 20% of 96,000 active;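 active = blocking of liver enzyme CYP2C9 beyond about 50% at 5 µM, limit read from the data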
CYP2C9 activ: human CYP2C9 activators, primary screen, biochemical, luminescence; 1.4% of 96,000 active; recombinant CYP2C9, luciferin-H conversion; stronger effect = higher value; factor 1 = untreated enzyme, 0 = blocked; activation factor at 5 µM; AID 1024, 2008; Cytochrome P450 2C9 (Homo sapiens), P11712;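 active = activation factor of 2 or more for CYP2C9 at a 5 µM dose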;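 also: 0 = sulfaphenazole-blocked wells and 1 = vehicle-only wells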
Starred values were filed as active, the others as inactive; . = no result shown.

SMILES	Measles CPE	CYP2C19 activ	CYP2C19 inh	CYP2C9 inh	CYP2C9 activ
COc1ccc(/C(=N\O)c2ncc(C(F)(F)F)cc2Cl)cc1	19	0.2	79*	14	0.9
O=C(Nc1cc(C(F)(F)F)ccc1-n1cnc2ccccc21)c1ccccc1	10	.	.	.	.
CCOC(=O)N1CCN(c2c(F)cc3[nH]c(=S)[nH]c3c2Br)CC1	11	0.6	42	70*	0.3
CC(=O)C1=C(O)C(=O)N(c2nccs2)C1c1ccc(Br)cc1 (configuration not stated)	21	0.9	15	57*	0.4
O=C(Nc1ccc(N=Nc2ccccc2)cc1)c1ccc(Cl)cc1Cl	30	1.1	-8	-7	1.1
CC(C)Sc1nc(N2CCOCC2)c2c(c1C#N)CC(C)(C)SC2	7	0.3	70*	95*	0.1
CCC(C)NC(=O)C1c2ccccc2C(=O)N(c2ccc(OC)cc2)C1c1ccc(OC)cc1 (configuration not stated)	13	1	0	15	0.8
CCc1ccc(NC(=O)N(CCCN2CCOCC2)C(C)c2cc3cccc(OC)c3o2)cc1 (configuration not stated)	9	0.6	40	68*	0.3
CC1Cc2ccccc2N1C(=S)NC(=O)c1ccc(Cl)cc1Cl (configuration not stated)	17	.	.	.	.
C/C=C/c1ccc(OCCCn2cncn2)c(OC)c1	3	0.1	89*	50*	0.5
O=S(=O)(c1cccc(C(F)(F)F)c1)N(CCCN1CCOCC1)Cc1cccs1	4	0.4	64*	21	0.8
O=C(CN(C(=O)CNS(=O)(=O)c1ccccc1)C1CCCC1)NCc1ccco1	8	0.5	46	18	0.8
COC(=O)c1c(NC(=O)CSc2nc3ccccc3c(=O)n2Cc2ccco2)sc(C)c1C	8	.	.	.	.
C(=C\c1ccccc1)/CSc1nnc(-c2ccccc2)n1Cc1ccco1	4	0.5	47	49	0.5
COc1ccc(CCNC(=O)CC2COc3ccccc3O2)cc1OC (configuration not stated)	9	0	97*	97*	0
O=C(/C=C/c1cccc(Cl)c1)c1nc2ccccc2[nH]1	58*	0.6	44	1	1
N#Cc1c(N)nc2c(c1-c1ccncc1)CCCCC2	4	0.8	17	12	0.9
CC(=O)C1=C(C)NC(SCC(=O)c2ccc(F)cc2)=C(C#N)C1CC(C)C (configuration not stated)	5	.	.	.	.
O=C(Nc1cccn(Cc2c(Cl)cccc2Cl)c1=O)c1c(Cl)cccc1Cl	16	0.8	16	40	0.6
COc1ccc(OC)c2c1sc(=NC(=O)c1ccco1)n2C	14	1	2	22	0.8
O=C(NCCCn1ccnc1)c1noc2c1CCCC2	21	0.3	69*	85*	0.2
Cc1cc(C)nc(SCc2ccc(C(=O)N/N=C/C3CCCCC3)cc2)n1	12	.	.	.	.
O=C(CSc1ncnc2c1oc1ccccc12)N1CCc2ccccc2C1	.	0.9	12	18	0.8
COCC(C)NC(=O)Cc1ccc(F)cc1 (configuration not stated)	9	.	.	.	.
CCOC(=O)c1oc2cc(O)ccc2c(=O)c1-c1csc(C)n1	7	1.1	-9	4	1
SMILES	Measles CPE	CYP2C19 activ	CYP2C19 inh	CYP2C9 inh	CYP2C9 activ
O=C(Nc1ccc(Cl)cn1)C1CCCN1S(=O)(=O)c1ccc(Cl)cc1 (configuration not stated)	14	0.6	43	74*	0.3
CCOC(=O)N1CCN(CCC(=O)Nc2ccc(C)c(Br)c2)CC1	5	0.8	21	15	0.9
COc1ccccc1N1CCN(C(=O)c2ccc(CSc3ccccc3)cc2)CC1	17	.	.	.	.
O=C(CN1CCc2ccccc2C1)Nc1ccccc1N1CCCCCC1	13	0.1	90*	73*	0.3
CCNC(=O)/N=C1/NC(=O)C(C(C)C)O1 (configuration not stated)	28	1.1	-6	4	1
CC(=O)c1cc2c(cc1NS(=O)(=O)c1ccc3c(c1)OCCO3)OCO2	11	0	99*	-71	1.7
CC(=O)N1N=C(c2ccc(C)cc2)OC1c1ccc(C)cc1 (configuration not stated)	23	0.8	19	20	0.8
COc1ccc(CN(C)c2ncnc(N)n2)cc1	1	0.2	78*	11	0.9
O=C(C1CCN(S(=O)(=O)c2cccc3nsnc23)CC1)N1CCCc2ccccc21	3	0.9	11	4	1
Cc1cc(C)nc(N2CCCC(C(=O)Nc3nc4ccc(S(C)(=O)=O)cc4s3)C2)n1 (configuration not stated)	11	0.1	87*	83*	0.2
Cc1cc(C2C(=O)C(C(=O)c3ccc(Cl)cc3)C(=O)CC2(C)C)on1 (configuration not stated)	9	1.1	-12	39	0.6
COc1ccccc1C(=O)Nc1ccc(S(=O)(=O)N2CCc3ccccc32)cc1	9	0.3	73*	89*	0.1
COC(=O)c1ccccc1NC(=O)CSCC(=O)Nc1ccccc1	5	0.5	53*	34	0.7
CCC(C)n1c(SCC(=O)Nc2ccccc2C(F)(F)F)nc2ccsc2c1=O (configuration not stated)	20	0.5	46	72*	0.3
COCC(=O)NCCNc1nc2ccc(C)cc2cc1C	14	0.8	24	11	0.9
CCOC(=O)c1sc(NC(=O)CSc2nc(C)cc(-c3ccccc3)n2)c(C#N)c1C	9	0.9	10	46	0.5
Cc1ccc(S(=O)(=O)CCc2nnc(NC(=O)c3cnccn3)s2)cc1	8	1.1	-13	51*	0.5
Cc1nn(C(=O)Cn2ccc([N+](=O)[O-])n2)c(C)c1Br	7	0.9	11	6	0.9
CCN1C(=O)c2cccc3c(S(=O)(=O)NCc4ccco4)ccc1c23	16	.	.	.	.
Cc1cc(C(=O)COC(=O)C2=NNC(=O)CC2)c(C)n1-c1cccc(C(F)(F)F)c1	20	0.2	78*	81*	0.2
CCC(C)(C)NC(=O)C(c1cccn1C)N(C(=O)Cn1nnc2ccccc21)c1ccccc1OC (configuration not stated)	15	1	-2	6	0.9
O=C(COc1cccc2ccccc12)N/N=C/c1ccc(Sc2nc3ccccc3s2)o1	4	0.8	18	29	0.7
O=C(NCc1ccccc1)N1CCN(c2ccccc2F)CC1	18	0.4	62*	14	0.9
N#Cc1nc(COc2ccccc2F)oc1NCCc1ccccc1	2	0.1	88*	88*	0.1
COc1ccc(C(C(=O)NC2CCCCC2)N(C(=O)c2sc(C)nc2C)c2ccc(C(C)=O)cc2)cc1 (configuration not stated)	9	0.9	5	5	0.9
Cn1c(CSc2nnc(SCc3ccccc3)s2)nc2ccccc21	18	0.4	60*	19	0.8
CC(C)(C)NC(NC(=O)Cc1ccccc1)C(Cl)(Cl)Cl (configuration not stated)	41	0.3	70*	5	0.9
CCCN1C(=O)c2ccc(C(=O)NC3CCCCC3)cc2C1=O	6	1	-2	11	0.9
